Measured values: PubChem BioAssay
Active and inactive are the calls of the source.

How the values were obtained:
[1] = E. coli DRC41 culture turbidity changes, primary screen, E. coli filamentation inducer project, strain DRC41, OD650, 48 h (AID 1152);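 note: E. coli MC1000 strain DRC41 lacking acrAB efflux pump and sulA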; conditions: E. coli DRC41 (acrAB sulA), higher = more signal, called active from +8 up or from −8 down
[2] = small-molecule binders of probe aLefty1, primary screen, biochemical, small-molecule microarray, 635/667 nm fluorescence (AID 1153); conditions: higher = more signal;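 note: score merges spot fluorescence with signal-to-noise ratio from the scanned slide images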
[3] = PSAC antagonists in infected red cells, primary screen, cell-based, P. falciparum Indochina, OD700, 1 h (AID 1154); conditions: P. falciparum Indochina infected RBC osmotic lysis, higher = more signal, called active from +8 up or from −8 down
[4] = PSAC antagonists in infected red cells, primary screen, cell-based, P. falciparum Indochina, OD700, 2 h (AID 1155);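 note: lysis reports solute entry through the parasite surface anion channel PSAC; channel blockers reduce lysis of infected cells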; conditions: P. falciparum Indochina infected erythrocytes, osmotic lysis OD700; higher = more signal, called active from +8 up or from −8 down
[5] = osmotic lysis modulators in infected erythrocytes, primary screen, PSAC antagonist project, cell-based, P. falciparum Indochina, OD700, 3 h (AID 1156); conditions: higher = more signal, called active from +8 up or from −8 down
[6] = PSAC antagonists in infected red cells, primary screen, cell-based, P. falciparum Indochina, OD700, 18 h (AID 1157); conditions: P. falciparum Indochina infected erythrocytes, osmotic lysis OD700, 18 h; higher = more signal, called active from +8 up or from −8 down
[7] = modulators of S6 phosphorylation in cells, primary screen, cell-based, A549, cytoblot, luminescence, serum-stimulated (AID 1158); conditions: A549 phospho-S6 cytoblot, 5 h, higher = more signal;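 note: serum-stimulated A549 lung adenocarcinoma cells; signal is phosphorylated S6 detected by cytoblot immunostaining with HRP secondary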
[8] = molecular target: NADPH oxidase 2 (Homo sapiens) (UniProt P04839); test: NOX2-dependent H2O2 signal modulators, primary screen, NOX inhibitor project, cell-based, HEK293-NOX2, PMA-stimulated, Amplex Red fluorescence (AID 1159); conditions: 45 min, higher = more signal, called active from +8 up or from −8 down; note: test concentration not given here
Chain of NADPH oxidase 2 (Homo sapiens) (P04839 whole entry, looked up): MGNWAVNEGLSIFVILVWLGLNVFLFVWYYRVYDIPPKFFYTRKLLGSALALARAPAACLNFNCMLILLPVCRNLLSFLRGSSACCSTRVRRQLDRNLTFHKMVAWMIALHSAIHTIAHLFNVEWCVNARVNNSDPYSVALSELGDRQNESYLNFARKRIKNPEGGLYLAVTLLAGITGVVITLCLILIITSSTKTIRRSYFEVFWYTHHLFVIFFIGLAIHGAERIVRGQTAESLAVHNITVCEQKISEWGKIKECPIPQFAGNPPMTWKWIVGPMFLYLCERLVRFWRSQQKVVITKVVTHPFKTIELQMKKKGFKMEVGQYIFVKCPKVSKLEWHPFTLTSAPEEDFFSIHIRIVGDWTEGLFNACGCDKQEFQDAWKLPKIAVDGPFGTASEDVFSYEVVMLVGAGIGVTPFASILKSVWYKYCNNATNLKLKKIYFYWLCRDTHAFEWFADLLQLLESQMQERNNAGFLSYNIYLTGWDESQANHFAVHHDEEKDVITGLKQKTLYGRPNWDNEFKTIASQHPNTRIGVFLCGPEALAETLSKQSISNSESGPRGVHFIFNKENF

[9] = molecular target: NADPH oxidase 4 (Homo sapiens) (UniProt Q9NPH5); test: NOX4-dependent H2O2 signal modulators, primary screen, NOX inhibitor project, cell-based, HEK293-NOX4, tetracycline-induced, Amplex Red fluorescence (AID 1160); conditions: 45 min, higher = more signal, called active from +8 up or from −8 down
Chain of NADPH oxidase 4 (Homo sapiens) (Q9NPH5 whole entry, looked up): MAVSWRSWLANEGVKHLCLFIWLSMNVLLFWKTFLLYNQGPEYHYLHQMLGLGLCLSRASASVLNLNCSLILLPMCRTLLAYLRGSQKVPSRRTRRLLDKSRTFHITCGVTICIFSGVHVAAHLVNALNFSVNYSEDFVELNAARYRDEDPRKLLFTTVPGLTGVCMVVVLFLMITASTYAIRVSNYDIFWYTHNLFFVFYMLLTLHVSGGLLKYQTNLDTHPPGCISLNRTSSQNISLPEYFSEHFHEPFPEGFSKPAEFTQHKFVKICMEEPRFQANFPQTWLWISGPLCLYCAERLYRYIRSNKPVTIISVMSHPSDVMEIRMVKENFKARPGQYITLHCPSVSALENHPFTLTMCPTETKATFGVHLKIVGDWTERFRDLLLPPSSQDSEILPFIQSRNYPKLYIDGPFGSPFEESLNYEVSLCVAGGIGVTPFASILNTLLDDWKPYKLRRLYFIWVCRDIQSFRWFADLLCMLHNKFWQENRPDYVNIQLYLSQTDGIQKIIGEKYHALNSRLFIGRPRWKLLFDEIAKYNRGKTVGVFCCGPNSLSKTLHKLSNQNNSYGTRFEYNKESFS

[10] = molecular target: NADPH oxidase 5 (Homo sapiens) (UniProt Q96PH1); test: NOX5-dependent H2O2 signal modulators, primary screen, NOX inhibitor project, cell-based, HEK293-NOX5, Amplex Red fluorescence (AID 1161); conditions: HEK293-NOX5, ionomycin, 45 min, higher = more signal
Chain of NADPH oxidase 5 (Homo sapiens) (Q96PH1 whole entry, looked up): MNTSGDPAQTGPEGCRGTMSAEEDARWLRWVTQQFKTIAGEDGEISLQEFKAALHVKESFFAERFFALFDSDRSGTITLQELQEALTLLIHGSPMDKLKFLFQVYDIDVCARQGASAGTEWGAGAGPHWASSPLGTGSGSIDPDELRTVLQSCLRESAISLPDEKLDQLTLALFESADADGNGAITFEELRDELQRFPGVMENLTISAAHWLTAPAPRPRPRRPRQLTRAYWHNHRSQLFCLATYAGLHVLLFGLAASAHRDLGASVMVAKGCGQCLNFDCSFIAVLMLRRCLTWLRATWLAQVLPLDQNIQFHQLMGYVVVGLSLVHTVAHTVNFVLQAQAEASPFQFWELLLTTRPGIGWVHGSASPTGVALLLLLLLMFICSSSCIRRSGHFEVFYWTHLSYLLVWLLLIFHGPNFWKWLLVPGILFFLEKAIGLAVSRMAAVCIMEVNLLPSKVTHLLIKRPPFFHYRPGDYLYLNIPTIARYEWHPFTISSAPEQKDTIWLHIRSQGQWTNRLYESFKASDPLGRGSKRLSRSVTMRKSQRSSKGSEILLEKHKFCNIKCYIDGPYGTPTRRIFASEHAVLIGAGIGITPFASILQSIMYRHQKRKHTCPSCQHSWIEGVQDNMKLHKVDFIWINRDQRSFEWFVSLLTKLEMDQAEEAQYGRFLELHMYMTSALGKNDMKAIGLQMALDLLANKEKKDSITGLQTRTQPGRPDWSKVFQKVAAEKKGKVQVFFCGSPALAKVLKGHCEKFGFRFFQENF

| SMILES | z-score [1] | composite z-score [2] | z-score [3] | z-score [4] | z-score [5] | z-score [6] | z-score [7] | z-score [8] | z-score [9] | z-score [10] |
| --- | --- | --- | --- | --- | --- | --- | --- | --- | --- | --- |
| CCCCC(=C=CC[C@@H](O)c1ccc(OCCO)cc1)CCO | 0.565 (inactive) | 0.0129 | 6.76 (inactive) | 0.892 (inactive) | 0.249 (inactive) | 0.503 (inactive) | -0.481 | 1.14 (inactive) | 0.699 (inactive) | -0.192 |
| CCCCCN1CC=CC23O[C@@H]4/C=C\CCCOC(=O)C4[C@H]2C(=O)N(CCO)[C@@H]3C1=O (stereo not given in full) | 3.1 (inactive) | -0.103 | 0.592 (inactive) | 0.177 (inactive) | -0.608 (inactive) | -0.776 (inactive) | 1.48 | 0.88 (inactive) | 0.261 (inactive) | 2.19 |
| CC(C)Cc1ccc(CN2CC[C@@H](NC(=O)c3ccccc3)C2)cc1 | -0.55 (inactive) | -0.147 | 1.57 (inactive) | 1.11 (inactive) | 1.23 (inactive) | 0.33 (inactive) | 0.0681 | -0.29 (inactive) | -0.413 (inactive) | -2.41 |
| [N-]=[N+]=Nc1ccccc1C[C@@]1(C(=O)NCc2ccccc2)N=C(c2ccc(OCCCO)cc2)O[C@@H]1c1ccccc1 | 0.0295 (inactive) | 1.43 | 27.6 (active) | 17.3 (active) | 1.4 (inactive) | 2.09 (inactive) | 0.308 | -1.67 (inactive) | -0.0758 (inactive) | -1.1 |
| Cc1cccc([C@H]2C[C@H]3C(Br)=C[C@@]2(CO)C(=O)[C@]32CO2)c1 | -0.269 (inactive) | 0.0509 | -0.131 (inactive) | 0.27 (inactive) | -0.759 (inactive) | -0.063 (inactive) | -0.71 | 0.26 (inactive) | 0.711 (inactive) | -0.0286 |
| C=C(COC)/C(=C/C[C@@H](OC(=O)c1ccncc1)c1ccccc1OCCO)c1cnc2ccccc2c1 | 0.588 (inactive) | 0.333 | 25.7 (active) | 11.5 (active) | 0.518 (inactive) | 1.09 (inactive) | 0.261 | 0.0701 (inactive) | 0.217 (inactive) | -1.13 |
| C=CC[C@@]1(C(=O)NCCCOC)N=C(c2ccc(OCCCO)cc2)O[C@@H]1c1ccccc1CN=[N+]=[N-] | 1.14 (inactive) | 0.607 | 22.3 (active) | 2.5 (inactive) | 0.493 (inactive) | -1.34 (inactive) | 0.812 | -0.477 (inactive) | 0.648 (inactive) | -0.274 |
| C=CCOC(=O)[C@@H]1[C@H]2C(=O)O[C@H](c3ccccc3)[C@H](c3ccccc3)N2[C@H](c2ccc(OCCOC(=O)[C@@H]3C[C@@H]4C(=O)N[C@@H](CC(C)C)C(=O)N4[C@@H]3c3ccc(O)cc3)cc2)[C@@]12C(=O)Nc1ccc(I)cc12 | 0.928 (inactive) | 1.58 | 1.5 (inactive) | 0.9 (inactive) | 4.25 (inactive) | 0.718 (inactive) | 0.0764 | 0.485 (inactive) | 0.64 (inactive) | 0.839 |
| Cc1ccc(S[C@]2(C(=O)NC3CC3)CC(=O)N(C3Cc4ccccc4C3)[C@@H]2c2ccc(CO)cc2I)cc1 | 0.933 (inactive) | 0.227 | 5.18 (inactive) | 0.943 (inactive) | 0.202 (inactive) | 0.254 (inactive) | -0.256 | 1.94 (inactive) | -2.66 (inactive) | 1.41 |
| CCCN1C(=O)[C@@]2(c3ccc([N+](=O)[O-])cc3)CC(=O)N(C3CCCCC3)[C@@H]2c2ccc(CO)cc21 | -1.45 (inactive) | -0.5 | -0.0987 (inactive) | 0.636 (inactive) | -0.203 (inactive) | 0.0577 (inactive) | -0.504 | -0.955 (inactive) | -0.281 (inactive) | -0.19 |
| C=C1C(=O)C=C2CN(C(=O)c3ccccc3)[C@@](Cc3ccc(F)cc3)(C(=O)OC)[C@@H]12 | -2.05 (inactive) | 0.676 | -0.0775 (inactive) | -1.39 (inactive) | -1.69 (inactive) | -1.83 (inactive) | -1.06 | -3.94 (inactive) | -4.76 (inactive) | -3.73 |
| C=CC[C@H](O)c1ccc(O)c(F)c1 | -0.421 (inactive) | -0.555 | 0.307 (inactive) | 0.131 (inactive) | -0.304 (inactive) | 0.255 (inactive) | -0.165 | -1.32 (inactive) | -0.305 (inactive) | 0.113 |
| CN(C)CCCCCCNC(=O)[C@@H]1C[C@@H]2C(=O)N[C@@H](CCCC[N+](C)(C)C)C(=O)N2[C@@H]1c1cccc(OCCO)c1 | 1.44 (inactive) | 0.0651 | 5.12 (inactive) | -0.16 (inactive) | 1.47 (inactive) | -1.04 (inactive) | 2.66 | -0.0444 (inactive) | 0.249 (inactive) | 1.55 |
| CC(C)(C)OC(=O)N1[C@@H](C=C(Br)Br)COC1(C)C | 1.98 (inactive) | -0.147 | -0.794 (inactive) | -1.16 (inactive) | -0.884 (inactive) | -1.66 (inactive) | 0.855 | 2.82 (inactive) | 0.4 (inactive) | -0.152 |
| C=C[C@H](C)[C@@H](OC(=O)Nc1ccc(SC)cc1)c1ccc(OCCO)cc1 | -2.61 (inactive) | 0.459 | 28.3 (active) | 20.6 (active) | 3.01 (inactive) | 2.27 (inactive) | -0.336 | -1.31 (inactive) | -1.23 (inactive) | 0.0398 |
| CN(C)C(=O)[C@]1(CCS(=O)(=O)c2ccccc2)N=C(c2ccc(OCCCO)cc2)O[C@@H]1c1ccccc1CN=[N+]=[N-] | 0.0558 (inactive) | 0.342 | 25.5 (active) | 14.6 (active) | 1.47 (inactive) | 1.57 (inactive) | 0.131 | -0.163 (inactive) | 2.09 (inactive) | -0.658 |
| COc1ccc(CCNC(=O)[C@@]2(c3ccc([N+](=O)[O-])cc3)CC(=O)N(C3CCCCC3)[C@@H]2c2ccc(CO)cc2I)cc1 | 0.423 (inactive) | 0.0341 | 11.9 (active) | 1.78 (inactive) | 3.17 (inactive) | 1.04 (inactive) | -0.189 | 1.3 (inactive) | -1.04 (inactive) | 2.21 |
| C=CC[C@]1(C(N)=O)N=C(c2ccc(OCCCO)cc2)O[C@H]1c1ccccc1N=[N+]=[N-] | 2.21 (inactive) | 0.408 | 33.4 (active) | 30.8 (active) | 2.17 (inactive) | 9.7 (active) | -0.0547 | -1.77 (inactive) | 0.627 (inactive) | 0.189 |
| COc1ccc([Si](C)(C)[C@H]2[C@H](CCO)O[C@@]3(C(=O)N(Cc4ccccc4)c4ccc(NC(=O)[C@H](C)O)cc43)[C@@H]2C)cc1 | -0.0149 (inactive) | 0.013 | 10.8 (active) | 2.73 (inactive) | 0.0811 (inactive) | 1.43 (inactive) | 0.0757 | -0.699 (inactive) | 0.488 (inactive) | 1.66 |
| CCCCN1CC=CC23O[C@@H]4C=CCCOC(=O)C4[C@H]2C(=O)N(CCO)[C@@H]3C1=O (stereo not given in full) | 0.634 (inactive) | -0.239 | 0.506 (inactive) | 0.303 (inactive) | 1.21 (inactive) | 0.211 (inactive) | -0.357 | 1.09 (inactive) | 0.519 (inactive) | 0.432 |
| COC(=O)Cn1c(C(=O)N(C)C)cc2c1C[C@H]1CN(C(=O)c3ccccc3)[C@@](Cc3ccccc3)(C(=O)OC)[C@@H]21 | -2.08 (inactive) | 0.155 | -0.424 (inactive) | -0.734 (inactive) | -0.486 (inactive) | -1.31 (inactive) | 0.17 | 0.363 (inactive) | 1.59 (inactive) | -0.11 |
| CCOC(=O)C[C@H]1[C@H](OC(=O)c2ccc(-c3ccccc3)cc2)[C@@H](NC(=O)C2CCCCC2)c2cc(OCCCO)ccc2N1C(=O)Cc1ccc(OC)cc1 | -0.815 (inactive) | 0.0315 | 2.23 (inactive) | 0.166 (inactive) | -0.816 (inactive) | 0.0141 (inactive) | 0.571 | -0.289 (inactive) | 1.21 (inactive) | 0.732 |
